# Assay outcomes from PubChem BioAssay.
# TDP43 rescue: inhibitors of TDP-43 toxicity in yeast | AID 652104 | TDP-43 expressing yeast growth rescue, BacTiter-Glo, 24 h | Potency, µM (series often up to 46.1 µM), for the others: at the highest dose growth rescue (activation), usual class: activators | 1.8% of 410,000 active; note: % of control where 0% means no effect; nearly all actives have a fitted effect of over 50% in size
#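 Galactose-induced TDP-43 yeast, OD600=0.02, compound pinned; 24 hr, 30 deg C; BacTiter-Glo luminescence for growth. Inhibitors of TDP-43 toxicity read as activators.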
# FUS yeast rescue: suppressors of FUS proteinopathy in yeast. S. cerevisiae FUS-expressing, growth rescue, OD600, 24 h. Potency, µM (titrated, usually from 76.6 µM), most hits filed as activators. 0.24% of 390,000 active;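 note: plate controls were DMSO vehicle for no effect and reference control for full effect; nearly all actives have a fitted effect of over 55% in size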
#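 Cultures pregrown in 2.5% raffinose medium are shifted to minimal medium containing 2% galactose to express toxic FUS. Compounds are tested at several concentrations. After 24hr at 30C, growth is quantified at 600 nm absorbance.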
# Mito fusion yeast: inhibitors of mitochondrial division or activators of mitochondrial fusion; 0.23% of 320,000 active; AID 485298; S. cerevisiae fusion-defective mutant growth rescue, CellTiterGlo 48 h; Potency, µM (top dose mostly 46.1 µM), for inactives: at the highest dose growth rescue (activation), usual class: activators; note: % of control where 0% means no effect; nearly all actives have a fitted effect of over 45% in size
#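 Luminescent cell viability in 1536-well qHTS format served as the measure of rescued growth in ts fusion-mutant S. cerevisiae cultured on non-fermentable YPEG for 48 hours at 37C.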
# aSyn yeast inh: inhibitors of alpha-synuclein toxicity in yeast; Yeast expressing alpha-synuclein, growth rescue, BacTiter-Glo, 24 h; 0.14% of 370,000 active; Potency, µM (highest dose often 46.1 µM), for inactives: top-dose growth rescue (activation), actives largely listed as activators; note: % of control where 0% means no effect; nearly all actives have a fitted effect of over 65% in size
#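 Galactose-induced alpha-syn yeast (OD600=0.02, raffinose-pregrown) + pinned cpd, 24 hr, 30 deg C; growth by BacTiter-Glo luminescence. Growth restoration scores as activation.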
# Abeta rescue: restores growth of yeast expressing A-beta42 peptide | yeast expressing A-beta42, growth rescue, OD600, 48 h; response scale: 0% DMSO, 100% iron-clioquinol control | 0.063% of 410,000 active | AID 1347071 | Potency, µM (top dose mostly 46.1 µM), most hits filed as activators; note: nearly all actives have a fitted effect of over 55% in size
#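 Yeast growth medium received pinned compounds, then yeast cells expressing toxic A-beta were added; plates incubated at 30 C for 48 hr. Growth read as absorbance at 600 nm, normalized to DMSO and equimolar FeCl3 plus clioquinol controls.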
# The depositor's hits bear a star; i = inactive; ? = inconclusive; nt = no result given; ! = not active in a repeat; [ ] = another dose, or the depositor's remark. Most compounds without a hit are left out; they make up all but 2.2% or so of the library. Calls come from the whole dose curve; as a rule, active = well fitted curve in the direction sought with a large enough effect; inconclusive = small, poorly fitted or top-dose-only effect, or another doubt; inactive = no such curve, though single readings can be large; an effect the other way counts as inactive or inconclusive. Potency is the fitted concentration of half-maximal effect.
SMILES,TDP43 rescue,FUS yeast rescue,Mito fusion yeast,aSyn yeast inh,Abeta rescue
O=C(NC(=S)NNC(=O)c1ccco1)c1ccc(Br)cc1,3.5µM*,i,-35%,?,i
CCOc1cc(C2c3c(-c4ccccc4O)n[nH]c3C(=O)N2CCc2ccccc2)ccc1O (configuration not stated),0%,i,nt,nt,i
CN1C(=O)/C(=C2\SC(N3CCCCCC3)=NC2=O)c2ccccc21,16µM*,i,14%,7%,i
COCCNc1nc(-c2ccccc2CO)c2sc(-c3ccccc3)cc2n1,?,i,nt,-16%,i
CC(=O)N1CCCc2cc(S(=O)(=O)N3CCCC(C(=O)N4CCN(c5cc(C)ccc5C)CC4)C3)ccc21 (configuration not stated),-8%,13µM*!,-9%,7%,i
Cc1cc2c(cc1C)-n1nnnc1C(N1CCN(C(=O)OCc3ccccc3)CC1)C(=O)N2 (configuration not stated),12%,?,nt,0%,i
Cc1ccc(CNc2nccn(-c3cc(C)cc(C)c3)c2=O)cc1,?,i,nt,nt,i
O=C(CCCN1CCC(O)(c2ccc(Br)cc2)CC1)c1ccc(F)cc1,-7%,i,25%,10%,i
CCOC(=O)CSc1nc(N)c(C(=O)Nc2ccc(N(C)C)cc2)s1,-11%,32µM*,-2%,-12%,i
O=C(c1cc2ccccc2o1)N1CCN(S(=O)(=O)c2c(F)cccc2F)CC1,14µM*,i,2%,10%,i
CCc1ccc(C(=O)c2cn(CC(=O)Nc3ccc(F)cc3)c3ccc(OC)cc3c2=O)cc1,1%,i,nt,nt,i
CC(=O)N1CCN(C(=O)CN2C(=O)CC(C)(C)S(=O)(=O)c3ccccc32)CC1,nt,i,nt,nt,nt
Cc1nn(-c2ccccc2)c2c1N(CCCC(=O)NCc1ccccc1)C(=O)CS2,?,i,nt,nt,i
Cc1ccc(Cl)cc1-n1ncc2c(NCCc3ccccc3)ncnc21,22µM*,i,nt,nt,i
Fc1ccccc1-n1cc(-c2ccccc2)[nH]c1=S,13µM*,i,0%,3%,?
OC(Cc1cccc(C=NN2CCOCC2)n1)(C(F)(F)F)C(F)(F)F,12%,i,nt,0%,i
COc1ccc(CN(C)C(=O)CCCNC(=O)c2ccc(Cl)cc2)cc1,-22%,i,-3%,-3%,i
Cc1nc2c(Br)c(C)nn2c2c1CCC2,11µM*,i,0%,0%,i
COc1ccc(C2=CC(=O)CC(c3ccc(F)cc3)C2)cn1 (configuration not stated),18µM*,i,nt,6%,i
CC1(C(=O)NS(=O)(=O)c2cccc(C#N)c2)CCN1C(=O)C1(c2ccc(Cl)cc2)CCC1 (configuration not stated),8%,i,nt,28µM*,i
O=[N+]([O-])c1cc(C(F)(F)F)ccc1NCC1CCCO1 (configuration not stated),14µM*,i,-2%,5%,i
CNC[C@H]1Oc2ccc(NC(=O)C3CCCCC3)cc2CC(=O)N([C@H](C)CO)C[C@@H]1C,11%,i,nt,-6%,i
Cc1nn(C)c(C(=O)NC2C3CC4CC(C3)CC2C4)c1Cl (configuration not stated),10µM*,i,-53%,7%,i
O=C(/C=C\c1ccccc1)Nc1ccc(NC(=O)c2ccco2)cc1,35µM*,i,4%,7%,i
c1cncc(-c2ccc3[nH]ccc3c2)c1,10%,i,8%,1%,i
SMILES,TDP43 rescue,FUS yeast rescue,Mito fusion yeast,aSyn yeast inh,Abeta rescue
O=C(O)c1ccc(N2C(=O)CSC2=S)cc1,?,i,nt,10µM*,i
CNC(=O)c1ccc(-c2sc3nc(N4CCOCC4)c4c(c3c2N)CCCC4)o1,22µM*,7.1µM*,6%,-8%,i
CC1(C)Cc2c(C#N)c(N3CCN(C(=O)c4ccccc4)CC3)nc(Cc3ccccc3)c2CO1,8%,i,-1%,-1%,i
CCc1c(C)nc2nncn2c1NCc1ccc(OC)cc1,27%,i,nt,nt,i
COc1ccc(NC(=O)c2ccco2)cc1NC(=O)c1cc(Cl)ccc1OC,12%,i,nt,nt,i
CCn1cc(C(=O)NCc2ccco2)c(=O)c2cc(S(=O)(=O)N3CCc4ccccc4C3)ccc21,-13%,6.3µM*,1%,2%,i
CCOC(=O)c1ccc(Nc2nc3ccc(C(=O)c4ccccc4)cc3n3c(C)nnc23)cc1,27%,i,nt,nt,i
CC1=C(c2ccc(C(C)C)cc2)S(=O)(=O)N=C1N1CCC(C(=O)NCCc2ccco2)CC1,24%,i,nt,nt,i
O=C(NCc1ccco1)c1cccc2c(-c3ccc(F)c(F)c3)coc12,14µM*,i,nt,1%,i
O=[N+]([O-])c1ccc(C=NN2CCOCC2)s1,11µM*,i,nt,2%,i
CCOC(=O)CSc1nc2ccc(NC(=O)c3ccccc3)cc2s1,0%,i,nt,nt,i
C=CCOc1c(Br)cc(CNc2ccc(NC(=O)CCC)cc2)cc1OCC,?,i,-2%,2%,?
O=C(CSc1ccc2nnc(-c3cccs3)n2n1)N1CCCC1,-22%,i,2%,3%,i
O=C(NCC(c1ccco1)N1CCN(c2ccccc2F)CC1)c1ccco1 (configuration not stated),19%,i,-2%,-4%,i
CSc1ncc(C(=O)NCc2ccc(C)cc2)c(-c2ccccc2)n1,15%,i,nt,nt,i
Cc1ccnc(NC(=O)c2cccc(S(=O)(=O)N3CCCc4ccccc43)c2)c1,22µM*,i,22%,9%,i
COc1cc(OC)cc(-c2sc3ccc(OC)cc3c2C#CCCO)c1,0%,?,1%,2%,i
O=C(/C=C/Nc1cccc([N+](=O)[O-])c1)c1ccco1,-1%,i,nt,13µM*,i
CCOC(=O)CNc1cccc(C(F)(F)F)c1,-4%[0.397 µM],i,4%,1%,i
CCOC(=O)N1CCN(C(=O)C[C@H]2C[C@@]3(C(=O)OC)C(=C[C@H](COCc4ccccc4)O[C@@H]3C)N(Cc3cccc4ccccc34)C2=O)CC1,nt,22µM*,nt,nt,nt
c1nc(N2CCC3(CC2)OCCO3)c2c3c(sc2n1)CCCC3,22µM*,i,2%,6%,i
CCc1ccc(-c2nc(SCC(=O)NCCOC)c(-c3ccc(C)cc3)[nH]2)cc1,14%,i,nt,nt,i
CSc1ccccc1C(=O)NCCS(=O)(=O)N1CCN(c2ccc(F)cc2)CC1,14%,i,7%,-7%,i
